Source: PubChem BioAssay AID504834 (National Center for Advancing Translational Sciences (NCATS), 2011)
Screen size: about 320,000 compounds; about 22,000 (6.9%) were called active. Inconclusive results (about 27%) are left out. The sample holds actives, similar compounds and a random draw of the others, so the mix is not that of the screen. Values without a mark were called inactive. The call rests on the fitted dose curve; in most records, active means well fitted inhibition curve with a large enough effect; inconclusive means small, poorly fitted or top-dose-only effect, or another doubt; inactive means no such curve, though single readings can be large or run the other way.

Assay: Primary qHTS for delayed death inhibitors of the malarial parasite plastid, 96 hour incubation
Settings: P. falciparum luciferase reporter growth; series mostly up to 28.7 µM; activity change, negative = inhibition: at the top concentration
How it was run: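 Parasite growth measured via integrated firefly luciferase reporter in P. falciparum. Infected erythrocytes at 2% hematocrit, 0.05% parasitemia final were treated 96 hours at 37 C under 5% CO2, and luminescence was read.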
On the % scale 0 is the no-effect control and ±100 the full control effect; potency means the concentration at half of the fitted maximal effect.

Compound | activity change, negative = inhibition | Potency
CCN(CC)c1ccc(NC(=O)CN2C(=O)NC3(CCc4ccccc43)C2=O)cc1 (stereo not drawn) | 29.7% | –
Clc1cccc(CN2COc3c(cc(Cl)c4cccnc34)C2)c1 | – | 0.329 µM (active)
O=C(COC(=O)CNS(=O)(=O)c1ccc(F)c(F)c1F)NC1CCCC1 | 15% | –
CCSCc1nc(N)nc(NCCc2ccccc2)n1 | 0% | –
Clc1ccc(C2=CSC3=Nc4cccc5cccc(c45)N23)cc1 | – | 3.7 µM (active)
CN(C)CCCNC(=S)N1CCN(c2nc(-c3ccccc3)cs2)CC1 | 0% | –
CCOC(=O)c1c(C)oc2ccc(OCC(=O)N(CC)CC)cc12 | 3.22% | –
O=C(CN(Cc1ccccc1)C(=O)CCC(=O)Nc1ccccn1)NCCc1ccccc1 | – | 13.1 µM (active)
Cc1cc(=O)[nH]c2nnnn12 | 26% | –
Cn1nnnc1SCC(=O)Nc1ccccc1C(=O)NC1CC1 | 11.2% | –
O=C(CSc1nc2ccccc2[nH]1)N/N=C/C=C\c1ccccc1[N+](=O)[O-] | -5.62% | –
COCCn1c(SCC(=O)Nc2cc(OC)ccc2OC)nc2c(c1=O)SC(C)C2 (stereo not drawn) | -29.5% | –
CN(C)NC(=O)c1csnc1-c1c(Cl)cccc1Cl | -3.91% | –
NC(=O)c1ccsc1NC(=O)COC(=O)COc1ccc(C=O)cc1 | -16.1% | –
Cc1cc(NC(=O)c2ccc(F)cc2)ccc1NC(=O)c1ccco1 | 0.99% | –
Cc1ccc(C(CNC(=O)Nc2ccccc2)N2CCN(C)CC2)cc1 (stereo not drawn) | 14.9% | –
CC(C)[C@H](NC(=O)OCc1ccccc1)C(=O)OCc1ccccc1 | 19.1% | –
COc1ccccc1NC(=O)C1=C(C)Nc2ncnn2C1c1ccc(C)o1 (stereo not drawn) | -29.5% | –
CCn1c(SCC(=O)Nc2cc(C)c(Cl)cc2OC)nnc1-c1ccco1 | 29.3% | –
Cc1cccc(-n2c(=O)c3c(C)c(C)sc3n(CC(N)=O)c2=O)c1 | 32.2% | –
Cc1nn(C)c(C)c1C(C)NC(=O)c1ccc(OC2CCN(Cc3ccccn3)CC2)cc1 (stereo not drawn) | -23.8% | –
Cc1ccc(Nc2ncnc3c2cnn3C)c(C)c1 | -14.4% | –
Cc1ccc(NC(=O)C(CC(=O)O)C2CCCO2)c(C)c1 (stereo not drawn) | 8.69% | –
COc1ccc(C(=O)CCC(=O)Nc2cccnc2)c(OC)c1 | 7.01% | –
O=C(Nc1nc(-c2ccc3c(c2)OCO3)cs1)c1ccncc1 | – | 4.15 µM (active)
O=C(CCCC(=O)N(CC(=O)NC1CCCC1)Cc1ccccc1Cl)Nc1ccccn1 | -35.8% | –

Compound | activity change, negative = inhibition | Potency
Cc1csc(NC(=O)CSc2ccc(-c3ccc(F)cc3)nn2)n1 | -36.6% [at 1.15 µM] | –
COc1ccccc1NC(=O)CSc1nnc(C)n1CC1CCCO1 (stereo not drawn) | 0.0774% | –
Clc1ccc(C[n+]2cc(-c3ccc(Cl)cc3)n3c2CCC3)cc1 | – | 0.37 µM (active)
Cn1c(SCC(=O)N2CCCCC2)nc2c(c1=O)SCC2 | -11.4% | –
O=C(CS(=O)(=O)c1cn(Cc2cccc(F)c2)c2ccccc12)N1CCCCC1 | 94.6% | –
COc1ccc(NC(=O)C2COc3ccccc3O2)cc1 (stereo not drawn) | – | 1.17 µM (active)
CCCOP(=O)(c1ccc(N(C)C)cc1)C(O)c1cc(OC)c(OC)c(OC)c1 (stereo not drawn) | – | 10.4 µM (active)
CCOc1ccc(CN(CCCl)CCCl)cc1C(=O)OC | 64.7% | –
O=C(CCNS(=O)(=O)c1cccs1)N1CCN(c2ccc(F)cc2)CC1 | -21.8% | –
CCOC(=O)C1(Cc2ccccc2C)CCCN(S(C)(=O)=O)C1 (stereo not drawn) | -32.4% | –
CC(=O)Nc1cccc(-c2cnc3ccccc3n2)c1 | -1.47% | –
COc1ccc(NC(=O)CCNS(=O)(=O)c2ccc3c(c2)c(=O)n(C)c(=O)n3C)cc1OC | 65% | –
O=C(CSc1ccc(-c2ccco2)nn1)NCc1ccc2c(c1)OCO2 | -19.1% | –
O=C(NC1CCCC1)C(c1ccco1)N(C(=O)c1csnn1)c1ccccc1 (stereo not drawn) | -28.5% | –
O=C(C1CC1)N1CCN=C1SCc1ccc(Cl)cc1 | 7.45% | –
CSCCC(NS(=O)(=O)c1ccc2c(c1)oc(=O)n2C)C(=O)NCc1ccccc1 (stereo not drawn) | 7.38% | –
CC(NCCc1ccc(S(N)(=O)=O)cc1)C(=O)NCc1ccccc1 (stereo not drawn) | -7.88% | –
O=C(CCn1nnc2ccccc2c1=O)N[C@@H](Cc1c[nH]c2ccccc12)C(=O)O | 29.9% | –
Cc1cccc2c1cnn2C(=O)CCC(=O)NC1CCCCC1 | – | 13.1 µM (active)
COc1ccc(CNC(=O)C(=O)NCC2OCCN2C(=O)c2ccc(OC)cc2)cc1 (stereo not drawn) | -5.85% | –
O=C(c1cc2ccccc2s1)N1CCN(c2ccccn2)CC1 | -15.5% | –
CN(Cc1c(F)cccc1Cl)S(=O)(=O)c1cccs1 | 43% | –
O=C(COC(=O)CCc1nc2ccccc2c(=O)[nH]1)Nc1ccc(N2CCOCC2)cc1 | 31.5% | –
COC(=O)c1ccc(COc2cc([N+](=O)[O-])cc3cccnc23)cc1 | 105% | –
CC[C@H]1CN2CCc3cc(OC)c(OC)cc3[C@@H]2C[C@@H]1C[C@H]1NCCc2cc(OC)c(OC)cc21 | – | 0.0738 µM (active)
O=C(CSc1nnc(-c2cccs2)n1Cc1ccccc1)N1CCc2ccccc2C1 | – | 10.4 µM (active)

Compound | activity change, negative = inhibition | Potency
CCCc1nc2c(c(=O)c3ccccc3n2C)c(=O)n1-c1cc(C)cc(C)c1 | – | 5.86 µM (active)
CCn1c(SCC(=O)Nc2ccc3c(c2)OCCO3)nc2c(c1=O)SC(C)C2 (stereo not drawn) | 6.59% | –
O=C(COC(=O)CNC(=O)C1CCCCC1)Nc1cccc(F)c1 | 9.28% | –
COC(=O)CN1C(C)=Nc2ccc(Br)cc2C1c1ccccc1 (stereo not drawn) | -2.01% | –
COc1ccccc1CN1CCCC(N2CCN(c3ccc(F)cc3)CC2)C1 (stereo not drawn) | 6.1% | –
CCOC(=O)C1(Cc2cccc(OC)c2)CCCN(C(=O)CCSC)C1 (stereo not drawn) | – | 0.37 µM (active)
O=C(Nc1nc2c(F)cc(F)cc2s1)C1COc2ccccc2O1 (stereo not drawn) | -7.95% | –
Cc1c(Cc2ccccc2)c(=O)oc2cc(OCC(N)=O)ccc12 | 56.5% | –
CCOC(=O)c1c(NC(=O)CCl)sc(C(=O)N(CC)CC)c1C | – | 9.28 µM (active)
Clc1cc(NC2CCCCC2)ncn1 | 14.6% | –
CCCc1cc(=O)oc2c(C)c(OC(C)C(=O)NCC(O)c3ccccc3)ccc12 (stereo not drawn) | -15.3% | –
C=CC(COCc1ccccc1)N(Cc1ccccc1)S(=O)(=O)c1ccccc1Br (stereo not drawn) | – | 9.28 µM (active)
O=C1/C(=C/c2coc3ccc(O)cc3c2=O)SC(=S)N1c1ccccc1 | 75.1% | –
COc1cc(C(=O)N(Cc2ccc(N(C)C)cc2)C2CCS(=O)(=O)C2)cc(OC)c1OC (stereo not drawn) | -19.2% | –
CCc1nc2cccnc2n1-c1ccc(C(=O)O)cc1 | -9.55% | –
Cc1sc2c(c1C)c(=O)n(-c1ccccc1)c(=O)n2CC(=O)NCC1CCCO1 (stereo not drawn) | 48.7% | –
CCn1cc(/C=C(\NC(=O)c2cc(OC)c(OC)c(OC)c2)C(=O)N2CCN(C)CC2)c2ccccc21 | 18.6% | –
O=C(NCc1ccco1)c1ccc([N+](=O)[O-])cc1Cl | -5.31% | –
CCCNC(=O)c1c(N)n(-c2ccc(S(N)(=O)=O)cc2)c2nc3ccccc3nc12 | 38.1% | –
Cn1c(=O)oc2cc(S(=O)(=O)N3CCC(C(=O)Nc4ccc(OC(F)(F)F)cc4)CC3)ccc21 | 37.5% | –
COc1ccc(Cl)cc1NC(=O)CNc1ccccc1F | -27.6% | –
Cc1nn(Cc2ccc(Cl)cc2)c(Cl)c1/C=N/NC(=O)CNc1ccccc1F | – | 9.28 µM (active)
O=C(/C=C/c1cccs1)c1cc(Cl)ccc1OC(=O)N1CCOCC1 | – | 8.28 µM (active)
CCOc1ccc(C(=O)COC(=O)c2ccc(-n3cnnn3)cc2)cc1 | -1.17% | –
COC(=O)c1ccc(NC(=O)c2cc(Cl)ccc2OC)cc1 | 0% | –
CCCCn1c(N)c(N(CC(C)C)C(=O)c2cccc(S(=O)(=O)N3CC(C)OC(C)C3)c2)c(=O)[nH]c1=O (stereo not drawn) | -20.2% | –

Compound | activity change, negative = inhibition | Potency
CCN(CC)C(=O)C(=O)Nc1cccc(Br)c1 | -5.94% | –
O=C(Nc1ccccc1-c1nc2ccccc2[nH]c1=O)c1cccs1 | -24.4% | –
C=CCNC(=S)N/N=C/c1ccc(OCc2ccccc2)cc1 | 10.7% | –
CCOC(=O)c1cc2n(c1C)-c1ccccc1C2=O | – | 9.28 µM (active)
Cc1ccc(C(NC(=O)N2CCCC2)C(Cl)(Cl)Cl)cc1F (stereo not drawn) | – | 8.28 µM (active)
O=C(COc1ccccc1)N1CCN=C1SCc1cccc(F)c1 | 8.33% | –
Oc1c(CN2CCCC2)cc(COCc2ccccc2)c2cccnc12 | – | 2.08 µM (active)
COc1ccc2cc1Oc1ccc(cc1)C[C@H]1c3cc(c(OC)cc3CCN1C)Oc1c(O)c(OC)cc3c1[C@H](C2)N(C)CC3 | – | 1.85 µM (active)
Cc1ccc2c(c1)C1CN(C)CCC1N2C(=S)Nc1ccc(Cl)cc1Cl (stereo not drawn) | -2.18% | –
CCOc1ccc(CNC(=O)C2CCCN(c3nnc(C)c4c(C)n(-c5ccccc5)nc34)C2)cc1 (stereo not drawn) | -5.12% | –
CC(=O)Nc1ccc(S(=O)(=O)N2CCn3cccc3C2C)cc1 (stereo not drawn) | -27.5% | –
O=C(CSc1nnc(CNC(=O)c2ccc(F)cc2)o1)Nc1ccc2c(c1)OCO2 | 17.8% | –
CC1CCCN(CC(O)COCc2ccccc2)C1 (stereo not drawn) | 33.6% | –
CN(CC(=O)Nc1cccc(F)c1)C(=O)C1CC(=O)N(CCc2ccccc2)C1 (stereo not drawn) | 63% | –
COc1ccc(NC(=O)CCC(=O)Nc2cc(OC)c(NC(=O)c3ccco3)cc2OC)c(OC)c1 | 2.14% | –
COC(=O)c1ccc([C@@H](O)[C@H](C)C(=O)CC(=O)OC(C)(C)C)cc1 | -0.0226% | –
CC(=O)c1c(C)n(-c2ccc(C)cc2)c2ccc(O)cc12 | – | 7.38 µM (active)
COc1cccc(N2C(=O)CC(N3CCc4ccccc4C3)C2=O)c1 (stereo not drawn) | 23.1% | –
Brc1ccc2ncnc(NCc3cccnc3)c2c1 | -2.48% | –
CC1(C)NC(=O)N(CC(=O)Nc2cc(C(F)(F)F)cc(C(F)(F)F)c2)C1=O | 0% | –
CCCOc1ccc(CN(CCO)CCO)cc1C(=O)OC | – | 8.28 µM (active)
CCOc1ccc(NC(=O)C/C(C)=N/NC(=O)Cc2cccs2)cc1 | 3.76% | –
O=C(Nc1cccc(-n2cnnn2)c1)c1cccnc1 | 33.7% | –
COc1ccc(NC(=O)NNC(=O)COc2cc(C)c(Cl)c(C)c2)c(OC)c1 | 15.4% | –
N#Cc1ccc(Cn2cc(C(=O)c3ccco3)c3ccccc32)cc1 | 8.66% | –
